Conditions in all cases: mRNA level, 48 h; actives raise or lower the signal
Read-out in test [1]: Fatty acid synthase (Homo sapiens) (UniProt P49327)
The experiment in a line: LTEA_HepaRG_FASN: Life Technologies and Expression Analysis (LTEA) Assay for Fatty Acid Synthase (FASN) using HepaRG (AID 2283448). The method, boiled down:
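Differentiated human HepaRG cells were exposed for 48 h in serum-free induction medium to eight half-log concentrations up to 100 uM in 0.5% DMSO, in duplicate. FASN mRNA was quantified by TaqMan qRT-PCR, normalized to ACTB/GAPDH/POLR2A, and fitted bidirectionally against DMSO.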

Read-out in test [2]: Cyclin Dependent Kinase Inhibitor 1A (CDKN1A), CDKN1A (gene 1026)
The experiment in a line: LTEA_HepaRG_CDKN1A: Life Technologies and Expression Analysis (LTEA) Assay for Cyclin Dependent Kinase Inhibitor 1A (CDKN1A) using HepaRG (AID 2283450). The method in brief: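 Gain or loss of CDKN1A transcript is scored by bidirectional fitting against 0.5% DMSO vehicle. Human HepaRG cultures receive chemicals for 48 h across an 8-point series peaking at 100 uM; expression comes from qRT-PCR.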

Read-out in test [3]: Cyclin D1 (CCND1), CCND1 (gene 595)
The experiment in a line: LTEA_HepaRG_CCND1: Life Technologies and Expression Analysis (LTEA) Assay for Cyclin D1 (CCND1) using HepaRG (AID 2283451).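 As to AC50: TaqMan qRT-PCR transcript level normalised to ACTB GAPDH and POLR2A housekeeping genes.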 The method in brief: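 Expression change is measured by qRT-PCR in HepaRG cells after 48 h treatment across eight concentrations topping at 100 uM, with duplicate wells and DMSO (0.5%) serving as baseline for bidirectional fitting.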

Read-out in test [4]: catalase (CAT), CAT (gene 847)
The experiment in a line: LTEA_HepaRG_CAT: Life Technologies and Expression Analysis (LTEA) Assay for catalase (CAT) using HepaRG (AID 2283452).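 As to AC50: TaqMan qRT-PCR signal normalized to ACTB GAPDH and POLR2A housekeeping genes.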 The method in brief: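 HepaRG cells in serum-free induction medium, 0.5% DMSO vehicle, exposed 48 h in duplicate over 8 half-log concentrations from 100 uM. CAT mRNA measured by qRT-PCR, normalized to ACTB, GAPDH, POLR2A; bidirectional fit versus DMSO.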

Read-out in test [5]: flavin-containing dimethylaniline monooxygenases 3 (FMO3), FMO3 (gene 2328)
The experiment in a line: LTEA_HepaRG_FMO3: Life Technologies and Expression Analysis (LTEA) Assay for flavin-containing dimethylaniline monooxygenases 3 (FMO3) using HepaRG (AID 2283453). The method in brief:
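HepaRG, 48 h exposure, 8-pt half-log series from 100 uM, 0.5% DMSO vehicle, duplicates; FMO3 transcript by Fluidigm TaqMan qRT-PCR, housekeeping-normalized; gain/loss fit vs DMSO.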

Read-out in test [6]: Cytochrome P450 (CYP1A1), CYP1A1 (gene 1543)
In words: LTEA_HepaRG_CYP1A1: Life Technologies and Expression Analysis (LTEA) Assay for Cytochrome P450 (CYP1A1) using HepaRG (AID 2283454). The method in brief:
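Using HepaRG cultures with 0.5% DMSO as vehicle, eight-concentration exposures (max 100 uM) lasted 48 h. Transcript levels were measured by TaqMan qRT-PCR and normalized to ACTB, GAPDH and POLR2A.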

Read-out in test [7]: CFLAR gene, CFLAR (gene 8837)
The experiment in a line: LTEA_HepaRG_CFLAR: Life Technologies and Expression Analysis (LTEA) Assay for CFLAR gene using HepaRG (AID 2283455). The method in brief:
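Differentiated HepaRG cells in serum-free induction medium were exposed 48 h in duplicate to eight half-log concentrations up to 100 uM in 0.5% DMSO; mRNA measured by TaqMan qRT-PCR, normalized to ACTB, GAPDH, POLR2A; bidirectional fitting versus DMSO.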

Read-out in test [8]: Forkhead box O1 (FOXO1), FOXO1 (gene 2308)
In words: LTEA_HepaRG_FOXO1: Life Technologies and Expression Analysis (LTEA) Assay for Forkhead box O1 (FOXO1) using HepaRG (AID 2283456). The method in brief:
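Differentiated HepaRG cells, in serum-free induction medium with 0.5% DMSO, exposed 48 h in duplicate to 8-point half-log series from 100 uM. FOXO1 mRNA measured by TaqMan qRT-PCR, normalized to ACTB, GAPDH, POLR2A; bidirectional fit versus DMSO.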

Read-out in test [9]: growth arrest and DNA damage 45 (GADD45A), GADD45A (gene 1647)
In words: LTEA_HepaRG_GADD45A: Life Technologies and Expression Analysis (LTEA) Assay for growth arrest and DNA damage 45 (GADD45A) using HepaRG (AID 2283458). The method, boiled down: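 Differentiated HepaRG cells were exposed in duplicate for 48 h in serum-free induction medium to 8-point half-log concentrations up to 100 uM in 0.5% DMSO. GADD45A mRNA was measured by TaqMan qRT-PCR, normalized to ACTB, GAPDH and POLR2A, with bidirectional fitting versus DMSO.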

Read-out in test [10]: Forkhead box O3 (FOXO3), FOXO3 (gene 2309)
In words: LTEA_HepaRG_FOXO3: Life Technologies and Expression Analysis (LTEA) Assay for Forkhead box O3 (FOXO3) using HepaRG (AID 2283459). The method in brief: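 Differentiated human HepaRG cells, 48 h post-plating, exposed in duplicate for 48 h in serum-free induction medium; 8-point half-log series from 100 uM in 0.5% DMSO. FOXO3 mRNA by TaqMan qRT-PCR, normalized to ACTB/GAPDH/POLR2A; bidirectional fit versus DMSO.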

Read-out in test [11]: ABC Transporter (ABCB1), ABCB1 (gene 5243)
The experiment in a line: LTEA_HepaRG_ABCB1: Life Technologies and Expression Analysis (LTEA) Assay for ABC Transporter (ABCB1) using HepaRG (AID 2283460). The method, boiled down: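 HepaRG cells exposed in duplicate for 48 h in serum-free induction medium to eight half-log concentrations up to 100 uM in 0.5% DMSO. ABCB1 mRNA quantified by qRT-PCR, normalised to ACTB, GAPDH and POLR2A; fitted bidirectionally versus DMSO.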

Read-out in test [12]: growth arrest and DNA damage 45 (GADD45B), GADD45B (gene 4616)
The experiment in a line: LTEA_HepaRG_GADD45B: Life Technologies and Expression Analysis (LTEA) Assay for growth arrest and DNA damage 45 (GADD45B) using HepaRG (AID 2283461). The method in brief:
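Human HepaRG monolayers receive chemicals for 48 h at eight half-log concentrations, highest 100 uM, in 0.5% DMSO. Expression is measured by TaqMan qRT-PCR and normalized to ACTB, GAPDH and POLR2A.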

Read-out in test [13]: ABC Transporter (ABCC3), ABCC3 (gene 8714)
In words: LTEA_HepaRG_ABCC3: Life Technologies and Expression Analysis (LTEA) Assay for ABC Transporter (ABCC3) using HepaRG (AID 2283462). The method in brief: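 Transcriptional change of ABCC3 in HepaRG after 48 h treatment, determined by qRT-PCR normalized to endogenous controls. Concentrations spanned eight half-log steps to 100 uM in 0.5% DMSO.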

Read-out in test [14]: ABC Transporter (ABCB11), ABCB11 (gene 8647)
In words: LTEA_HepaRG_ABCB11: Life Technologies and Expression Analysis (LTEA) Assay for ABC Transporter (ABCB11) using HepaRG (AID 2283463). The method in brief: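 Differentiated human HepaRG cells in serum-free induction medium, dosed in duplicate for 48 h. Eight-point half-log series from 100 uM in 0.5% DMSO; ABCB11 mRNA by qRT-PCR, normalized to ACTB, GAPDH, POLR2A, fitted bidirectionally versus DMSO.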

Read-out in test [15]: ABC Transporter (ABCC2), ABCC2 (gene 1244)
The experiment in a line: LTEA_HepaRG_ABCC2: Life Technologies and Expression Analysis (LTEA) Assay for ABC Transporter (ABCC2) using HepaRG (AID 2283464). The method, boiled down:
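After plating and 48 h culture, HepaRG medium is replaced with serum-free induction medium and chemicals are added (8 concentrations, max 100 uM, 0.5% DMSO) for 48 h. Total RNA then undergoes qRT-PCR for ABCC2 with housekeeping normalization.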

Read-out in test [16]: Broad substrate specificity ATP-binding cassette transporter ABCG2 (Homo sapiens) (UniProt Q9UNQ0)
The experiment in a line: LTEA_HepaRG_ABCG2: Life Technologies and Expression Analysis (LTEA) Assay for ABC Transporter (ABCG2) using HepaRG (AID 2283465). The method, boiled down: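 Differentiated HepaRG cells were exposed for 48 h in serum-free induction medium to 8 half-log concentrations, top 100 uM, in 0.5% DMSO. ABCG2 mRNA was measured by qRT-PCR, normalized to ACTB, GAPDH and POLR2A, with bidirectional fitting versus DMSO.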

Read-out in test [17]: ATP-citrate lyase (ACLY), ACLY (gene 47)
In words: LTEA_HepaRG_ACLY: Life Technologies and Expression Analysis (LTEA) Assay for ATP-citrate lyase (ACLY) using HepaRG (AID 2283466). The method in brief:
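Differentiated HepaRG cells exposed 48 h in serum-free induction medium to eight half-log concentrations up to 100 uM in 0.5% DMSO, duplicates. Transcript measured by Fluidigm TaqMan qRT-PCR, normalized to ACTB, GAPDH, POLR2A; bidirectional fit versus DMSO.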

Read-out in test [18]: Peroxisomal acyl-coenzyme A oxidase 1 (ACOX1) gene, ACOX1 (gene 51)
The experiment in a line: LTEA_HepaRG_ACOX1: Life Technologies and Expression Analysis (LTEA) Assay for Peroxisomal acyl-coenzyme A oxidase 1 (ACOX1) gene using HepaRG (AID 2283467). The method, boiled down: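 HepaRG cells, plated 48 h then switched to serum-free induction medium, were exposed in duplicate for 48 h to 8-point half-log concentrations up to 100 uM in 0.5% DMSO. ACOX1 mRNA was measured by qRT-PCR, normalized to ACTB/GAPDH/POLR2A, and fitted bidirectionally versus DMSO.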

Read-out in test [19]: Cyclin D2 (CCND2), CCND2 (gene 894)
In words: LTEA_HepaRG_CCND2: Life Technologies and Expression Analysis (LTEA) Assay for Cyclin D2 (CCND2) using HepaRG (AID 2283449).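 Also: CCND2 transcript measured by TaqMan qRT-PCR and normalised to three housekeeping genes.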 The method in brief: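 Chemicals in 0.5% DMSO, eight half-log concentrations from 100 uM top, were applied in duplicate for 48 h to human HepaRG cells in serum-free induction medium. CCND2 mRNA by TaqMan qRT-PCR, normalised to ACTB/GAPDH/POLR2A; bidirectional fit versus DMSO.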

Experimental findings from PubChem BioAssay (EPA / NIEHS) are described below.

As a reminder, the AC50 is the midpoint of the concentration-response curve, whichever way the signal moves.

Activity calls are given as the source filed them. The calls were made as follows: active = hit-call score of the fitted dose curve at least 0.9, where 1 is the maximum; inactive = score below 0.9.

Sequence of Fatty acid synthase (Homo sapiens) (P49327 whole entry, looked up): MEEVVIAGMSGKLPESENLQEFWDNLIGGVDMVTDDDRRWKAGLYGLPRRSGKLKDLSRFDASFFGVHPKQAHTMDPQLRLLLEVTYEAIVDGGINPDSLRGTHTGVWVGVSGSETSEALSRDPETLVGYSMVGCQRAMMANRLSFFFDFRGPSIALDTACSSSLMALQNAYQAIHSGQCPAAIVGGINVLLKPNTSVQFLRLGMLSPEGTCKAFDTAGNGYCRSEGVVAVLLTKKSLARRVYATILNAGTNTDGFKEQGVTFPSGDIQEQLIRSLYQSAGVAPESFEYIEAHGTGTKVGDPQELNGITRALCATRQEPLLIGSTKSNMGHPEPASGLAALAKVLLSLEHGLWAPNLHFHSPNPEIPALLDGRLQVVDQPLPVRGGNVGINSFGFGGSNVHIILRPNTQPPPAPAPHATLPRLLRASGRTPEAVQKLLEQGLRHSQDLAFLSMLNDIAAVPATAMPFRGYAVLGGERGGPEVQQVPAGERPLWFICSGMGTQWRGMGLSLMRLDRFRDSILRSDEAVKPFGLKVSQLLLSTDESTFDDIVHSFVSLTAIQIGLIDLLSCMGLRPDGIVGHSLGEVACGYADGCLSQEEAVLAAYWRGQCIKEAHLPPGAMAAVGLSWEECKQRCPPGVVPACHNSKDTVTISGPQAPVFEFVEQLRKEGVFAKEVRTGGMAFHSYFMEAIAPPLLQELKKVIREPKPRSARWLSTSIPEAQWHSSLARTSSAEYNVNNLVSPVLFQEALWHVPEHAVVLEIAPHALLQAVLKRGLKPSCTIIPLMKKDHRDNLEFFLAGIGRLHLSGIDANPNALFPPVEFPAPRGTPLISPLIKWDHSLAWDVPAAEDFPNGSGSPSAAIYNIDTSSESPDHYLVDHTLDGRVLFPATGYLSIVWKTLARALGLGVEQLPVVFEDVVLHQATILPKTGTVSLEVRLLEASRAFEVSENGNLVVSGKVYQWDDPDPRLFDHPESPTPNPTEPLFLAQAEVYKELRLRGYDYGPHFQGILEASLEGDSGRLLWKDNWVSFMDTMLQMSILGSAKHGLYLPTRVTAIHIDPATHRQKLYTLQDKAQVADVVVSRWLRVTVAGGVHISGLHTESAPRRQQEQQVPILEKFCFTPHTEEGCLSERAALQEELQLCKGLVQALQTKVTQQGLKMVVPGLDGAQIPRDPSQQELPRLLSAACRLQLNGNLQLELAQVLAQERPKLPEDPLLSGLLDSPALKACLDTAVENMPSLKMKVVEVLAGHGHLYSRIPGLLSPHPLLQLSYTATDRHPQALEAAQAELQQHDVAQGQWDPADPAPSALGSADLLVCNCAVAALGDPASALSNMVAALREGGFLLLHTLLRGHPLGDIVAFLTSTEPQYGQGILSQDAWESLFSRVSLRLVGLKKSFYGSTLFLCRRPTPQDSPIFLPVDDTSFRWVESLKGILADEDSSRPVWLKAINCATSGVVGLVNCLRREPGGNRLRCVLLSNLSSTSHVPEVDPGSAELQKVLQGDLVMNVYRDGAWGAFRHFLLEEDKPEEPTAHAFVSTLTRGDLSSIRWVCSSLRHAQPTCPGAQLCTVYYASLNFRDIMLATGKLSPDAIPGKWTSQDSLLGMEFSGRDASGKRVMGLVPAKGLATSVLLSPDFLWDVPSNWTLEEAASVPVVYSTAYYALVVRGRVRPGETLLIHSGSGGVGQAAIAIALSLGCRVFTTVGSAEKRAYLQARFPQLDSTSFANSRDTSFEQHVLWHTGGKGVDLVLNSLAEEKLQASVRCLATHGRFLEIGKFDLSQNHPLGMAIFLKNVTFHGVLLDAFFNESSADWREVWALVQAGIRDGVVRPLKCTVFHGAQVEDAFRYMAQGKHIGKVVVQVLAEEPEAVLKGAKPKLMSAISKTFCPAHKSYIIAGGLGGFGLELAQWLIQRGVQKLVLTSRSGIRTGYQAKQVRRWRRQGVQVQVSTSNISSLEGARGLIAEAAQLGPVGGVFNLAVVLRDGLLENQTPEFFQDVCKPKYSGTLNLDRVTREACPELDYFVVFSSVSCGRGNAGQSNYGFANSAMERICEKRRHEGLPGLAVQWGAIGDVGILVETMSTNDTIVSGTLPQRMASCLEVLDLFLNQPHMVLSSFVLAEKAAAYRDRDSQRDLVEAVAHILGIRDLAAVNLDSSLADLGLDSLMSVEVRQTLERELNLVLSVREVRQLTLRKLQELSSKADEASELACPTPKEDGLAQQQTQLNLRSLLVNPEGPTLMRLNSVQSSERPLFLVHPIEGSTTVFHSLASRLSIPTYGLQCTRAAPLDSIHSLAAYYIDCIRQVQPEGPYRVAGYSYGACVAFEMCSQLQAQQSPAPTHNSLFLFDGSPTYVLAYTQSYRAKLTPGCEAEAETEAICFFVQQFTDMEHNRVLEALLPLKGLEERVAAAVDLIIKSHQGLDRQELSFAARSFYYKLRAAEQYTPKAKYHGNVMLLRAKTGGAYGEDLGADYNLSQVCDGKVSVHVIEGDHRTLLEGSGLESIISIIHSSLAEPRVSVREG
Sequence of Broad substrate specificity ATP-binding cassette transporter ABCG2 (Homo sapiens) (Q9UNQ0 whole entry, looked up): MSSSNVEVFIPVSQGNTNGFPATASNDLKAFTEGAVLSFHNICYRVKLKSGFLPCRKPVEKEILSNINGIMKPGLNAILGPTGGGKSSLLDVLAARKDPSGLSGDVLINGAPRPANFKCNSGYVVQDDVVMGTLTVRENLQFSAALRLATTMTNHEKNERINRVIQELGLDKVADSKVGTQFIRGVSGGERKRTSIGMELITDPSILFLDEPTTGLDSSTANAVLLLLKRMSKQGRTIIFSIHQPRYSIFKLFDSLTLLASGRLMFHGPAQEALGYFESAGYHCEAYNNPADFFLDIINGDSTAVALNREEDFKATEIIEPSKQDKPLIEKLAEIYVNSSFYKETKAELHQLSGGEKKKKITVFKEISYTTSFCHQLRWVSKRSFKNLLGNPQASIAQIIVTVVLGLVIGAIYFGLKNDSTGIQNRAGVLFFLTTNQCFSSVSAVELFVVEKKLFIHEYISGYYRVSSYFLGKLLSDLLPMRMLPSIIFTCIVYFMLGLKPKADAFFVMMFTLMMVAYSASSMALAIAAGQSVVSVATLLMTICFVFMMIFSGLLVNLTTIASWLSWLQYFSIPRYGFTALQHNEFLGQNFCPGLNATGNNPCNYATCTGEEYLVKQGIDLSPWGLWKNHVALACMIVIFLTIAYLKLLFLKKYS

As for `O=C(O)C(F)(F)C(F)(F)C(F)(F)C(F)(F)C(F)(F)C(F)(F)C(F)(F)C(F)(F)F`, the half-maximal activity concentration (AC50) in [1] was 94.2 µM (active); in test [2] it was 79.9 µM (active); in test [3], 50 µM (active); in test [4] it was 85 µM (active); in test [5] it was 79.7 µM (active); in test [9] it was 74.6 µM (active). Further, the AC50 in test [10] is 50 µM (active); in test [11] it was 75.3 µM (active); in [12], 16.8 µM (active); in test [14] it was 90.4 µM (active); in test [15], 82.7 µM (active); in test [16], 50 µM (active). The AC50 in [18] was 90.4 µM (active). Moreover, the molecule was called inactive in [6], in [7], in test [8], in test [13] and in test [17].
Consider `Cc1cccc(C)c1N`, for which the molecule was called inactive in test [1], in [19], in test [2], in test [3], in [4] and in [5]. Besides, the call in test [7], in [9], in test [10], in [11], in test [12] and in [13] was inactive. Moreover, the result in test [14], in test [16], in test [17] and in test [18] was inactive. Moreover, in [6], the AC50 is 51.8 µM (active).
For the molecule `CCCCCCCCCc1ccc(O)cc1`, the outcome in test [1], in test [19], in test [2], in [3], in test [4] and in test [5] was inactive. For the same molecule, the outcome in [7], in test [9], in test [10], in test [11], in test [12] and in [13] was inactive. In addition, the molecule was classed as inactive in [14], in [16], in test [17] and in test [18]. Besides, the AC50 in test [6] is 50 µM (active).
